PLAP activator: human PLAP activation. AID 696. P05187. activation fold at 20 µM. 1.2% of 96,000 active. purified PLAP enzyme, luminescent substrate read-out; hits give high values; in the data active means activation fold above about 2
Target sequence (P05187 whole entry, looked up): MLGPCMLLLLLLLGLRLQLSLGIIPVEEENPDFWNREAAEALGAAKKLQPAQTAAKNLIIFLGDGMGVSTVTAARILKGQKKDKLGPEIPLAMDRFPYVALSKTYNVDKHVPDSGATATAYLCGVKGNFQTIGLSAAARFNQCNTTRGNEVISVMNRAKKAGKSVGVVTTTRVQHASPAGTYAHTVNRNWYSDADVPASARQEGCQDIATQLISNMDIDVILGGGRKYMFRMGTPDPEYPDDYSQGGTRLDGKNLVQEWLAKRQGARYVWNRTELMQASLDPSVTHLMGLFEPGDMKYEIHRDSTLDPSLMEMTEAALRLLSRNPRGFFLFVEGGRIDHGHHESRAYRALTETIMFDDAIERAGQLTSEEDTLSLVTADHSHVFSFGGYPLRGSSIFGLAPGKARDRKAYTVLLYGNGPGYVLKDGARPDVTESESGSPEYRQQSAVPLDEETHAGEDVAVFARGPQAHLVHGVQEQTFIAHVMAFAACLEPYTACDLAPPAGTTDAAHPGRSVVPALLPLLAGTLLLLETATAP
CYP2C19 act: activators of human cytochrome P450 2C19 | P33261 | recombinant CYP2C19, luciferin-H EGE luminescence; hits give high values; 0 = fully inhibited enzyme, 1 = untreated enzyme | activation factor at 5 µM | 96,000 tested, under 10 active;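 active means activation factor of at least 2 at 5 µM in the primary screen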;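 further: 0 = wells with 2.5 mM tranylcypromine and 1 = vehicle-only wells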
CYP2C9 inh: blocks human cytochrome P450 2C9; 20% of 96,000 active; P11712; CYP2C9 Supersomes, luciferin-H conversion, luminescence; inhibition, % at 5 µM;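 active means blocking of liver enzyme CYP2C9 beyond about 50% at 5 µM, limit read from the data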
CYP2C19 inhib: human CYP2C19 inhibition. AID 778. inhibition, % at 5 µM. CYP2C19 Supersomes, luciferin-H EGE luminescence, 30 min. P33261. 21% of 96,000 active;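 active means CYP2C19 inhibition above a set limit at 5 µM in the primary screen, cut at about 50% in these data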;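 further: plate controls were negative control wells for no effect and 2.5 mM tranylcypromine positive control for full effect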
CYP2C9 act: activators of human CYP2C9; 1.4% of 96,000 active; P11712; activation factor at 5 µM; recombinant CYP2C9, luciferin-H conversion, luminescence; hits give high values; factor 1 = untreated enzyme, 0 = blocked;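 active means activation factor of 2 or more for CYP2C9 at a 5 µM dose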;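 further: 0 = sulfaphenazole-blocked wells and 1 = vehicle-only wells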
Numbers without * were called inactive. Most compounds without a hit are left out; they make up all but 31% or so of the library.

SMILES	PLAP activator	CYP2C19 act	CYP2C9 inh	CYP2C19 inhib	CYP2C9 act
Cc1ccc(S(=O)(=O)N(C)Cc2nc(-c3ccncc3)no2)cc1	0.8	0.1	69*	92*	0.3
Fc1ccc2c(c1)C(c1ccncc1)=NNC(c1cccnc1)=N2	1	0.5	54*	51*	0.5
O=C(O)c1cc2c(s1)CCCC2	1.2	1.2	-12	-22	1.1
CCCCc1nc2ccccc2c(=O)n1NC(=O)c1c(O)c2c(n(CC(C)C)c1=O)CCCC2	1.6	0.8	60*	15	0.4
CS(=O)(=O)N(CC(=O)Nc1ccccc1Sc1ccccc1)C1CCCCC1	1.9	0.8	42	24	0.6
O=C(O)c1cccc(N2C(=O)c3cccnc3C2=O)c1	1	1	21	-5	0.8
Cc1ccc(C(C(=O)NCC2CCCO2)N(Cc2ccccc2F)C(=O)Cn2nnc(-c3cccs3)n2)cc1 (stereo not drawn)	1	0.7	52*	33	0.5
Cc1c(CC(=O)O)c(=O)oc2cc(OCc3nn[nH]n3)ccc12	0.9	1.1	-2	-12	1
CCOc1ccccc1N1CCN(S(=O)(=O)c2cccc3nsnc23)CC1	1	0.1	70*	94*	0.3
O=C(O)CONC(=O)c1cc(OCC(F)(F)F)ccc1OCC(F)(F)F	1.1	1	-3	-1	1
Cc1noc(C)c1CSc1nnc2sc3ccccc3n12	1.1	0.2	2	78*	1
Cc1ccc(Cn2ncn3c(cc4ccccc43)c2=O)cc1	0.9	1.1	14	-8	0.9
O=C(O)CSCC(=O)Nc1cccc2ccccc12	1.3	1.2	-7	-21	1.1
Cc1ccc(/C=C/S(=O)(=O)N2CCC(C(=O)O)CC2)cc1	1	1.1	-10	-13	1.1
COc1cc(C)c(S(=O)(=O)NCc2ccc3c(c2)OCO3)cc1C	0.6	0	84*	100*	0.2
Cc1ccc(C(=O)OCC(=O)Nc2ccc3c(c2)OCO3)cc1S(=O)(=O)N1CCOCC1	0.9	0.6	51*	40	0.5
CCOC(=O)c1oc2ccc(S(=O)(=O)n3nc(-c4ccc(OC)cc4)cc3N)cc2c1C	1.3	1	100*	2	0
CCCc1nc2oc3c(NCc4ccccn4)ncnc3c2c2c1COC(C)(C)C2	1.5	0.7	52*	30	0.5
O=C(COc1cccc2ccccc12)NNC(=O)C1CCCO1 (stereo not drawn)	2.2*	0.9	-86	11	1.9
CCOC(=O)N1CCN(C(=O)CN(c2cc(C(F)(F)F)ccc2Cl)S(C)(=O)=O)CC1	1.5	0.5	39	54*	0.6
Cc1onc(-c2ccccc2)c1C(=O)NC(CC(=O)O)c1ccc(OC(C)C)cc1 (stereo not drawn)	1.2	0.9	-5	8	1.1
COc1cc2c(cc1OC)CN(C(=O)CSc1nnc(C)s1)CC2	1	0.9	15	8	0.8
O=C(CCN1CCN(c2ccccc2)CC1)Nc1ccccc1F	1.2	0.2	75*	75*	0.2
CC(=Nc1ccccc1C)C1=C(O)CSC1=O	1	0.2	23	75*	0.8
C/C(CC(=O)Nc1cc(Cl)ccc1Cl)=N\NC(=O)c1ccco1	1.5	0.9	4	14	1
SMILES	PLAP activator	CYP2C19 act	CYP2C9 inh	CYP2C19 inhib	CYP2C9 act
Cc1cc2ccccn2c1C(=O)c1ccncc1	0.8	0	65*	98*	0.3
O=C(NC1CCCCC1)c1ccc(S(=O)(=O)NCc2cccnc2)cc1	0.9	1	24	1	0.8
CCCC(=O)NC(c1ccco1)c1c(O)ccc2ccccc12 (stereo not drawn)	1.3	0	90*	97*	0.1
CCCn1c(N)c(N2CCCCC2)c(=O)n(CC(=O)Nc2ccccc2C)c1=O	1.5	0.6	53*	38	0.5
COc1ccc(CCNC(=O)CSc2nnnn2-c2ccccc2)cc1	1.1	0.2	78*	76*	0.2
Cc1ccc(-c2nnc(SCC(=O)CC(=O)Nc3ccccc3)n2-c2ccccc2)cc1	0.9	1	20	3	0.8
COc1ccc(N(CC(=O)NCc2cccs2)S(=O)(=O)c2c(C)n[nH]c2C)cc1	1.9	0.3	32	73*	0.7
O=C(O)COc1ccc2nsnc2c1Cl	1	1	-13	-1	1.1
N#CC1=C(SCC(=O)NC2CCCCC2)NC(=O)CC1c1ccco1 (stereo not drawn)	1.1	0.3	59*	72*	0.4
CCOC(=O)c1cnc2ccc(C(=O)OC)cc2c1NCc1ccco1	0.9	0.9	22	10	0.8
COC(=O)C1=C(CSc2nncn2C)NC(=O)NC1c1ccc(F)cc1 (stereo not drawn)	0.8	1	3	-4	1
O=C(CN1C(=O)NC2(CCCCCCC2)C1=O)NCc1ccc2c(c1)OCO2	0.8	1	23	5	0.8
O=C(Cn1cc([N+](=O)[O-])cn1)Nc1nc2ccccc2s1	1.1	0.9	5	12	0.9
CCOc1ccc2[nH]c(=O)c(CN(CCOC)C(=O)N3CCOCC3)cc2c1	1.1	1	5	-1	1
O=C(NCc1ccc2c(c1)OCO2)c1c(O)c2cccc3c2n(c1=O)CCC3	1.3	0.8	72*	22	0.3
CCc1ccc2c(c1)/C(=C/C(=O)c1cccs1)C(=O)N2	0.7	0.9	20	8	0.8
Cc1n[nH]c(C)c1S(=O)(=O)N1CCN(c2ccccn2)CC1	1	1	34	2	0.7
CS(=O)(=O)NCCOc1ccc(S(=O)(=O)N2CCCc3ccccc32)cc1	1.7	0.2	-111	75*	2.1*
Cc1ccccc1N/C(SCc1ccc(Cl)cc1)=C(/C#N)C(=O)NCc1ccco1	1.1	0.2	55*	85*	0.4
CCOC(=O)c1sc2ncn(CC(=O)N(CC)CC)c(=O)c2c1C	1.1	0.9	19	10	0.8
COc1cccc(-c2cc(C(=O)Nc3c(C)nn(Cc4ccccc4C)c3C)no2)c1	0.9	0.9	30	5	0.7
O=C(N/N=C\c1cn(-c2ccccc2)nc1-c1ccccc1)c1ccc2c(c1)OCO2	1.2	0.5	65*	54*	0.4
COCCOc1cc(NC(=O)c2sccc2Oc2ccc([N+](=O)[O-])cc2F)c(Cl)cc1Cl	1.4	0.8	59*	19	0.4
CCn1c(SCC(=O)NC2CCCCC2)nc2c(c1=O)SC(C)C2 (stereo not drawn)	0.9	0.9	-4	10	1
CCC(C)(C(=O)NC1CCCC1)N(CC1CCCO1)C(=O)c1ccc2c(c1)OCO2 (stereo not drawn)	1.2	0.9	4	10	1

Screening results deposited in PubChem by Sanford-Burnham Center for Chemical Genomics.
